Laboratory results: PubChem BioAssay (NCATS)
Where “and” joins values, the source holds several entries; their conditions need not be identical. Equal entries are not always repeated. Results filed as inconclusive are left out. Some structures have more than one record in an assay (separate samples or runs), and their calls can disagree. Calls of active or inactive are those of the source. Unless noted, the call rests on the fitted dose curve; in most records, active means well fitted curve in either direction with a large enough effect (not every such curve was filed as active); inconclusive means small, poorly fitted or top-dose-only effect, or another doubt; inactive means flat fitted curve, though single readings scatter.

Assays:
[1] = AP1 Signaling Pathway (AID 357); conditions: ME-180 AP-1-bla reporter, EGF-induced, beta-lactamase ratio, 5 h;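 further: ME-180 reporter cells stimulated with EGF at its EC50 level; on the % scale 0 is the no-effect control and ±100 the full control effect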
Method in brief: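 In this screen, ME-180 cells in Opti-MEM with 0.5% dialyzed FBS received EC50 EGF and compound titrations for 5 h. AP-1 reporter beta-lactamase was detected via CCF4 ratio, giving AC50 for positive and negative modulators.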

[2] = biological target: Cytochrome P450 1A2 (Homo sapiens) (UniProt P05177); assay: p450-cyp1a2 (AID 410; calls by dose curve; further: potency means the concentration at half of the fitted maximal effect;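 on activity change, negative = inhibition: -100% = full effect of reference inhibitor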); conditions: recombinant CYP1A2, luciferin-ME demethylation, luminescence; series mostly up to 57 µM
Chain of Cytochrome P450 1A2 (Homo sapiens) (P05177 whole entry, looked up): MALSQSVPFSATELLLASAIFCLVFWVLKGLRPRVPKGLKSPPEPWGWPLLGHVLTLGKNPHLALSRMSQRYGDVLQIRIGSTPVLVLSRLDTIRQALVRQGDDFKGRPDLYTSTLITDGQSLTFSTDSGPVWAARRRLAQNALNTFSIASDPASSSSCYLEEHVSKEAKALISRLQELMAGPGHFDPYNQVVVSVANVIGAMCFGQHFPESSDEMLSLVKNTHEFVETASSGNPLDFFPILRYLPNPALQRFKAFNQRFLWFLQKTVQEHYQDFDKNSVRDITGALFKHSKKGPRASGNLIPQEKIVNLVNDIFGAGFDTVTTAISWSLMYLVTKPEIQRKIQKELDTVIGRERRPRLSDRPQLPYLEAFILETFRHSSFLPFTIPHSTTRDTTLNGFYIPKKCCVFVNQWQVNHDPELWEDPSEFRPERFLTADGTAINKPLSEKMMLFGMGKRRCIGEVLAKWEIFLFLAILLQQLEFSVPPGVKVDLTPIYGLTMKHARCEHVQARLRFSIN
Method in brief: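 20nM CYP1A2 with 100uM Luciferin-ME (at Km) in 100mM KPO4; compound preincubated 10 min, NADPH regeneration added, 60 min at room temperature. Luciferin quantified by luminescence after detection reagent; normalized to 57 uM furafylline.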

[3] = NFAT Signaling Pathway (AID 444); conditions: Jurkat NFAT-bla M1, carbachol, beta-lactamase ratio, 5 h;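 further: carbachol stimulus at about its EC50 of 1 µM final; on the % scale 0 is the no-effect control and ±100 the full control effect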
Method in brief: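 Jurkat cells with NFAT-driven β-lactamase reporter and co-expressed M1 receptor, stimulated with carbachol (final 1 uM, ~EC50), compound titration, 5 h at 37 °C. CCF4 loaded 1 h at RT; 460/530 nm ratio gave %activity and AC50.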

[4] = Stat Signaling Pathway (AID 446); conditions: ME-180 SIE beta-lactamase reporter, IL-6 stimulated, 5 h;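 further: ME-180 cervical cancer cells given 40 pM IL-6 alongside compound; SIE-controlled beta-lactamase reporter measured as 460/530 nm FRET emission ratio; on the % scale 0 is the no-effect control and ±100 the full control effect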
Method in brief: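 Screening format detects activators and inhibitors alike: ME-180 SIE-bla cells stimulated at 40 pM IL-6 for 5 hrs with compound, then dual-emission beta-lactamase read at 405 nm excitation.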

[5] = biological target: Glucocorticoid receptor (Homo sapiens) (UniProt P04150); assay: GR-GFP Redistribution (AID 450;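 active means compounds whose dose series gives a full or clear partial fitted curve of increased nuclear translocation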; further: potency means the concentration at half of the fitted maximal effect); conditions: U2OS GR-GFP nuclear translocation, laser cytometry, 2 h
Chain of Glucocorticoid receptor (Homo sapiens) (P04150 whole entry, looked up, the tested form may be a part): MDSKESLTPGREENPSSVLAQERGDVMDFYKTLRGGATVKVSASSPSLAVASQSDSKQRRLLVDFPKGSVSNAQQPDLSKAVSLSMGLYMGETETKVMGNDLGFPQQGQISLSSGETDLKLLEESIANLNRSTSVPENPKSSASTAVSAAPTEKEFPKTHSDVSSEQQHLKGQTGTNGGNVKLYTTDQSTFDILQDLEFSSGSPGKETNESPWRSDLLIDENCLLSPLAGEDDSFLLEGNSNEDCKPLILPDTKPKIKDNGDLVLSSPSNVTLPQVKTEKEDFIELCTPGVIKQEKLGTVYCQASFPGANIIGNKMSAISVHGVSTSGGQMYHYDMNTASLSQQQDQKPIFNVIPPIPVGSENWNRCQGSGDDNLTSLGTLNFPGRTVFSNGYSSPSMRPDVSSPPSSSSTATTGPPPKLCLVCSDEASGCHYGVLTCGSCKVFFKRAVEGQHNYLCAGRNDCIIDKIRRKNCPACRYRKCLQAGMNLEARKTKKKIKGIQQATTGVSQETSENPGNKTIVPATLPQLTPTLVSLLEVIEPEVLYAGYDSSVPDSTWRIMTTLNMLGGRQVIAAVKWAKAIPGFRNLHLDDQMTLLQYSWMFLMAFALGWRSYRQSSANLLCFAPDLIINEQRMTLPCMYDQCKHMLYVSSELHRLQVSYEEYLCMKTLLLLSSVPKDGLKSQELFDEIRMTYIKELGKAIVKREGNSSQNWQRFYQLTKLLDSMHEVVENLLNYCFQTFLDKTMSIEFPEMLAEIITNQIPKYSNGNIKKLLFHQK

[6] = biological target: Glucocorticoid receptor (Homo sapiens) (UniProt P04150); assay: GR-EFC Redistribution (AID 451; calls by dose curve; further: potency means the concentration at half of the fitted maximal effect); conditions: CHO-K1 GR-EFC translocation, beta-gal luminescence, 2 h
Method in brief: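 CHO-K1 cells expressing nuclear EA and GR-ED fragments of b-gal; compounds titrated up to 46 uM final, 2 h at 37 C. GR nuclear translocation read as complemented b-gal luminescence after 1 h RT detection.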

[7] = biological target: Mitogen-activated protein kinase 10 (Mus musculus) (UniProt Q61831); assay: JNK3 AlphaScreen Assay (AID 530); conditions: JNK3 lysate, c-Jun phosphorylation; series mostly up to 57.1 µM;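 further: kinase came from lysate of stimulated human HepG2 cells; signal reports phosphorylation of biotinylated GST-cJun 1-79 at Ser73 with 10 µM ATP; on the % scale 0 is the no-effect control and ±100 the full control effect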
Method in brief: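 Pre-activated (IL-1β/TNFα) JNK3 in HepG2 lysates phosphorylates biotin-GST-cJun(1-79), 10 uM ATP; anti-phospho-cJun(Ser73) AlphaScreen read at room temperature, pH 7.6 Tris buffer. Compounds pre-incubated 15 min as titrations.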

[8] = biological target: 3',5'-cyclic-AMP phosphodiesterase 4B (Homo sapiens) (UniProt Q07343); assay: qHTS Assay for Inhibitors of PDE-IV (AID 607; active means well fitted activation curve with a large enough effect in the main read-out, with a control signal flat, not every such curve was filed as active; further: % of control where 0% means no effect); conditions: HEK293 ACTOne CNG channel cells, membrane potential fluorescence; series mostly up to 22.9 µM
Chain of 3',5'-cyclic-AMP phosphodiesterase 4B (Homo sapiens) (Q07343 whole entry, looked up): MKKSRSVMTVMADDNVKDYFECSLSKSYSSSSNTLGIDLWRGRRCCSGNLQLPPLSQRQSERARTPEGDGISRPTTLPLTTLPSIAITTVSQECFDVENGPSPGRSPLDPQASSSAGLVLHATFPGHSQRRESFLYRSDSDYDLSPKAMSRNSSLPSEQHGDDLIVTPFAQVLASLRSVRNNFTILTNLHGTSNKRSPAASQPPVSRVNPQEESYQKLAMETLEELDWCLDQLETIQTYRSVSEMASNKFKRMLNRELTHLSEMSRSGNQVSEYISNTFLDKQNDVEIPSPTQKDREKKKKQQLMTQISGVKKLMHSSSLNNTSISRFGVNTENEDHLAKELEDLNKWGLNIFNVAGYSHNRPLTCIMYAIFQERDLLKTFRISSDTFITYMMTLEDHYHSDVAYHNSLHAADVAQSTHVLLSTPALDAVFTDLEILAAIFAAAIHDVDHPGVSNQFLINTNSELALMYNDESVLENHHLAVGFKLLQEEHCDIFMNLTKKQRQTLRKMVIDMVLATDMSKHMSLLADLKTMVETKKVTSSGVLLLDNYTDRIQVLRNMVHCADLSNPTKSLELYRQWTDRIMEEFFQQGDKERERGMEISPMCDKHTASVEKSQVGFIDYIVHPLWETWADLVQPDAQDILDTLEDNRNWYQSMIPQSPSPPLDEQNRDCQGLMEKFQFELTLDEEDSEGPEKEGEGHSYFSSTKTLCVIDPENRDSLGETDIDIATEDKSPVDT
Method in brief: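 The readout is membrane depolarisation from a cAMP-sensing CNG channel, detected with a potential dye at ex 535/em 590. Cells were HEK293-derived (endogenous PDE-IV) at 1000 cells/well, titrated up to 22.9 uM final.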

[9] = qHTS Assay for Lipid Storage Modulators (AID 1519; calls by dose curve); conditions: Drosophila S3 cells, BODIPY lipid droplet/cell ratio, laser cytometry, cells loaded with oleic acid; for activity change, negative = inhibition: at 25.7 µM (top of the series)
Method in brief: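 Cells seeded at 5,000 per well were treated with compounds over a concentration series and loaded with oleic acid (400 uM, as added). Lipid droplet fluorescence (488 nm excitation, 500-530 nm channel) was read by laser-scanning cytometry and normalized to 20 uM Triacsin C.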

[10] = biological target: Ubiquitin carboxyl-terminal hydrolase 1 (Homo sapiens) (UniProt O94782); assay: Inhibitors of USP1/UAF1: Pilot qHTS (AID 504865; active means well fitted curve in the direction sought with a large enough effect; an effect the other way counts as inactive or inconclusive;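 further: rhodamine fluorescence freed from ubiquitin-rhodamine substrate followed over time; top concentration of the series differs between compounds; on the % scale 0 is the no-effect control and ±100 the full control effect; nearly all actives have a fitted effect of over 35% in size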); conditions: purified USP1/UAF1, Ub-rhodamine cleavage fluorescence; series mostly up to 54.9 µM
Chain of Ubiquitin carboxyl-terminal hydrolase 1 (Homo sapiens) (O94782 whole entry, looked up): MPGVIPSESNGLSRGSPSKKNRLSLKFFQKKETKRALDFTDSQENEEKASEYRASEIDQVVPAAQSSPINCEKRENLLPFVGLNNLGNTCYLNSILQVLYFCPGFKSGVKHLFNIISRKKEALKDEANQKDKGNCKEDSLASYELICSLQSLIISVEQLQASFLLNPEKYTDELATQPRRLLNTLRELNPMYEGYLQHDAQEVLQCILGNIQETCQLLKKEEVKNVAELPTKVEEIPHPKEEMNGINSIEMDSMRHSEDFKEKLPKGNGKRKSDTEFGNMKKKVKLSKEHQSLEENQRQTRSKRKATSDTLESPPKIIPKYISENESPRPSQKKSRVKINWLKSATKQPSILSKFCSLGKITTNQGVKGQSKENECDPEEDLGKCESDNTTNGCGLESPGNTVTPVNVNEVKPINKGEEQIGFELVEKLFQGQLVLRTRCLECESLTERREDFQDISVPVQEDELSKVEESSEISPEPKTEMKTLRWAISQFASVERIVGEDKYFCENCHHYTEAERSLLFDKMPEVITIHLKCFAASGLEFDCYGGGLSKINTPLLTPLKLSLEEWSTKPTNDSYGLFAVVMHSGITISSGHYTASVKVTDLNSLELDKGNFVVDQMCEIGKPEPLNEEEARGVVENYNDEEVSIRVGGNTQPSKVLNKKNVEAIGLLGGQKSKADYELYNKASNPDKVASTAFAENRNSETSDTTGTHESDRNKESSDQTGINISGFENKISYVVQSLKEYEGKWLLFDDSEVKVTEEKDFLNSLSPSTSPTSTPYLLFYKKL
Method in brief: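 USP1/UAF1 complex (1nM) preincubated with compound 15 min at room temperature, then Ub-Rho substrate (150nM final) added. Fluorescence read kinetically at 480/540 nm, 6 reads every 60 seconds. Buffer: 50mM HEPES pH 7.8, 0.5mM EDTA, 0.1 mg/ml BSA, 1mM TCEP, 0.01% Tween-20.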

[11] = biological target: ATP-dependent 6-phosphofructokinase (Trypanosoma brucei brucei) (UniProt O15648); assay: qHTS Assay to Find Inhibitors of T. brucei phosphofructokinase: hit validation (AID 492961; active means well fitted curve in the direction sought with a large enough effect; an effect the other way counts as inactive or inconclusive); conditions: T. brucei PFK, ADP-Glo luminescence; series mostly up to 24.3 µM
Chain of ATP-dependent 6-phosphofructokinase (Trypanosoma brucei brucei) (O15648 whole entry, looked up): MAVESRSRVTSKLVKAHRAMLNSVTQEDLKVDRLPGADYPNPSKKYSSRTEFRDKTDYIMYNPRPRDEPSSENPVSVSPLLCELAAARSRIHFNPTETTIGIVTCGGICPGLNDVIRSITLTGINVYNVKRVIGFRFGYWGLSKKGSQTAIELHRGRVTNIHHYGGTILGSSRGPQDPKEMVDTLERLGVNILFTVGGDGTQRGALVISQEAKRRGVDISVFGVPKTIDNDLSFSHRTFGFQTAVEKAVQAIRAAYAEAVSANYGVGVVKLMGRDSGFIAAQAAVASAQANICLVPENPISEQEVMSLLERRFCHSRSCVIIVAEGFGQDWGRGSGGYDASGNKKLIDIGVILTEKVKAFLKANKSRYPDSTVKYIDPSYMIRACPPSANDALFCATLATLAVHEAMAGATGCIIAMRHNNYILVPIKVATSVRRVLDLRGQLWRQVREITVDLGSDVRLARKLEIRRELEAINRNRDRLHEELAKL
Method in brief: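 Inhibition of parasite PFK is measured as reduced ADP formation, quantified via luciferase after ATP depletion. Assay used 0.1 mM ATP, 0.5 mM F6P, 1.25 nM enzyme, 45 min incubation.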

[12] = qHTS profiling for inhibitors of Plasmodium falciparum proliferation (AID 504749; active means well fitted curve in the direction sought with a large enough effect; an effect the other way counts as inactive or inconclusive;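 further: 0% = DMSO vehicle and full inhibition = artemisinin control; nearly all actives have a fitted effect of over 60% in size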); conditions: P. falciparum in erythrocytes, SYBR Green DNA, 72 h, at 28.7 µM (top of the series)
Method in brief: (§1)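 P. falciparum-infected erythrocytes (0.3% parasitemia, 2.5% hematocrit) incubated with compound 72 h at 37 C, 5% CO2. Parasite DNA detected by SYBR Green after lysis, overnight at room temperature; normalised to 0.29 uM artemisinin and DMSO.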

[13] = system: AS120; assay: as above; conditions: P. falciparum in erythrocytes, SYBR Green DNA, 72 h; series mostly up to 28.7 µM
Method in brief: as §1

[14] = system: CP238; assay: as above; conditions: P. falciparum in erythrocytes, SYBR Green DNA, 72 h; series mostly up to 12.8 µM
Method in brief: as §1

[15] = system: CP250; assay: as above; conditions: P. falciparum in erythrocytes, SYBR Green DNA, 72 h; series mostly up to 12.8 µM
Method in brief: as §1

[16] = system: CP262; assay: as above; conditions: P. falciparum in erythrocytes, SYBR Green DNA, 72 h; series mostly up to 12.8 µM
Method in brief: as §1

[17] = system: CP265; assay: as above; conditions: P. falciparum in erythrocytes, SYBR Green DNA, 72 h; series mostly up to 12.8 µM
Method in brief: as §1

[18] = system: FAB9; assay: as above; conditions: P. falciparum in erythrocytes, SYBR Green DNA, 72 h; series mostly up to 12.8 µM
Method in brief: as §1

[19] = system: JCK; assay: as above; conditions: P. falciparum in erythrocytes, SYBR Green DNA, 72 h; series mostly up to 12.8 µM
Method in brief: as §1

[20] = system: PC49; assay: as above; conditions: P. falciparum in erythrocytes, SYBR Green DNA, 72 h; series mostly up to 12.8 µM
Method in brief: as §1

[21] = measured here: cell count channel max response
[22] = measured here: lipid channel max response

SMILES: O=C(O)CNC(=O)[C@@H](CS)Cc1ccccc1
- activity change, negative = inhibition ([1]; at 17.2 µM (top of the series)): 1.14% (inactive)
- activity change, negative = inhibition ([1]; at 38 µM (top of the series)): -1.37% (inactive)
- Potency [2]: inactive
- activity change, negative = inhibition ([3]; at 17.2 µM (top of the series)): 3.12% (inactive)
- activity change, negative = inhibition ([3]; at 38 µM (top of the series)): -2.03% (inactive)
- activity, negative = inhibition ([4]; at 17.2 µM (top of the series)): 14.5% (inactive)
- activity, negative = inhibition ([4]; at 38 µM (top of the series)): 26.3% (inactive)
- Potency [5]: > 46 µM (inactive) and > 20.6 µM (inactive)
- Potency [6]: > 46 µM (inactive) and > 20.6 µM (inactive)
- Potency [7]: inactive
- Potency [8]: inactive
- activity change, negative = inhibition [9]: -1.09% (inactive)
- max response [9, 21]: -2.84%
- max response [9, 22]: -4.92%

SMILES: CC(C)(Oc1ccc([C@@H]2CC2(Cl)Cl)cc1)C(=O)O
- activity change, negative = inhibition ([1]; at 17.2 µM (top of the series)): -1.19% (inactive)
- activity change, negative = inhibition ([1]; at 38 µM (top of the series)): -10.2% (inactive)
- Potency [2]: inactive
- activity change, negative = inhibition ([3]; at 17.2 µM (top of the series)): -16.8% (inactive)
- activity change, negative = inhibition ([3]; at 38 µM (top of the series)): -7.66% (inactive)
- activity, negative = inhibition ([4]; at 7.69 µM (top of the series) unless noted): -2.06% [at 17.2 µM] (inactive)
- Potency [5]: > 46 µM (inactive) and > 20.6 µM (inactive)
- Potency [6]: > 46 µM (inactive) and > 20.6 µM (inactive)
- Potency [7]: inactive
- Potency [8]: inactive
- activity change, negative = inhibition [9]: -0.371% (inactive)
- max response [9, 21]: -16.1%
- max response [9, 22]: -15.2%
- Potency [10]: inactive

SMILES: CO/N=C(\C(=O)N[C@@H]1C(=O)N2C(C(=O)O)=C(COC(C)=O)CS[C@@H]12)c1csc(N)n1
- activity change, negative = inhibition ([1]; at 17.2 µM (top of the series)): -5.85% (inactive)
- activity change, negative = inhibition ([1]; at 38 µM (top of the series)): -1.56% (inactive)
- Potency [2]: inactive and 12.6 µM (active)
- activity change, negative = inhibition ([3]; at 17.2 µM (top of the series)): -7.64% (inactive)
- activity change, negative = inhibition ([3]; at 38 µM (top of the series)): 3.41% (inactive)
- activity, negative = inhibition ([4]; at 17.2 µM (top of the series)): 3.57% (inactive)
- activity, negative = inhibition ([4]; at 38 µM (top of the series)): -20.5% (inactive)
- Potency [5]: > 46 µM (inactive) and > 20.6 µM (inactive)
- Potency [6]: > 46 µM (inactive) and > 20.6 µM (inactive)
- Potency [7]: inactive
- Potency [8]: inactive
- activity change, negative = inhibition [9]: -0.702% (inactive)
- max response [9, 21]: -14.1%
- max response [9, 22]: -14.6%
- outcome [11]: inactive
- Potency [10]: inactive
- activity, negative = inhibition ([12]; parasite line A): 7.66% (inactive)
- activity, negative = inhibition ([12]; parasite line B): -2.07% (inactive)
- Potency [13]: inactive
- Potency [14]: inactive
- Potency [15]: inactive
- Potency [16]: inactive
- Potency [17]: inactive
- Potency [18]: inactive
- Potency [19]: inactive
- Potency [20]: inactive

SMILES: CO[C@]1(NC(=O)CSCC#N)C(=O)N2C(C(=O)O)=C(CSc3nnnn3C)CS[C@H]21
- activity change, negative = inhibition ([1]; at 17.2 µM (top of the series)): 6.3% (inactive)
- activity change, negative = inhibition ([1]; at 38 µM (top of the series)): 6.07% (inactive)
- Potency [2]: inactive
- activity change, negative = inhibition ([3]; at 17.2 µM (top of the series)): -17.5% (inactive)
- activity change, negative = inhibition ([3]; at 38 µM (top of the series)): -10.8% (inactive)
- activity, negative = inhibition ([4]; at 17.2 µM (top of the series)): -13.5% (inactive)
- activity, negative = inhibition ([4]; at 38 µM (top of the series)): 0.96% (inactive)
- Potency [5]: > 46 µM (inactive) and > 20.6 µM (inactive)
- Potency [6]: > 46 µM (inactive) and > 20.6 µM (inactive)
- Potency [7]: inactive
- Potency [8]: inactive
- activity change, negative = inhibition [9]: -1.05% (inactive)
- max response [9, 21]: -7.44%
- max response [9, 22]: -5.83%
- outcome [11]: inactive
- Potency [10]: inactive
- activity, negative = inhibition ([12]; parasite line A): 11.9% (inactive)
- activity, negative = inhibition ([12]; parasite line B): 2.32% (inactive)
- Potency [13]: inactive
- Potency [14]: inactive
- Potency [15]: inactive
- Potency [16]: inactive
- Potency [17]: inactive
- Potency [18]: inactive
- Potency [19]: inactive
- Potency [20]: inactive
